Measured values published in PubChem BioAssay AID1159580 (chemical genetic matrix, 2015).
Where “and” joins values, the source holds several entries; their conditions need not be identical. Equal values may be shown once. Out of some 5,500 compounds screened, about 2,000 (36%) were called active. Inconclusive results (about 18%) are left out. No stated cut-off is given here; in the data, active means normalized growth mostly below about 0.91 (no sharp cut-off); inconclusive means no clear call, values can overlap the other calls; inactive means mostly above about 0.92. The list shows a part of the results.

Test: chemical genetic growth profiling, strain panel (AID 1159580);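 further: tested at 20 µM; growth read once vehicle control cultures reached saturation at 30 °C; 1 = growth at the plate median or of vehicle wells; lower values mean less growth of the strain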
Conditions: S. cerevisiae deletion strains, growth OD

Measured: normalized growth

O=C(O)c1ccc(S(=O)(=O)N(Cl)Cl)cc1
inactive: locus YAL013W, strain DEP1, hits give low values 1 | locus YAL021C, strain ccr4, hits give low values 1 | locus YAL026C, strain drs2, hits give low values 0.962 | locus YAL030W, strain snc1, hits give low values 0.994 | locus YBL061C, strain skt5, hits give low values 0.975 | locus YBR009C, strain hhf1, hits give low values 0.925 | locus YBR021W, strain FUR4, hits give low values 0.987 | locus YBR023C, strain chs3, hits give low values 1 | locus YBR171W, strain sec66, hits give low values 0.969 | locus YBR229C, strain ROT2, hits give low values 1 | locus YBR231C, strain swc5, hits give low values 0.995 | locus YBR279W, strain paf1, hits give low values 0.992 | locus YCL011C, strain gbp2, hits give low values 0.977 | locus YCL016C, strain dcc1, hits give low values 1 | locus YCL029C, strain bik1, hits give low values 1.01 | locus YCL061C, strain MRC1, hits give low values 0.933 | locus YCL069W, strain vba3, hits give low values 0.988 | locus YCR088W, strain abp1, hits give low values 0.998 | locus YDL005C, strain med2, hits give low values 0.996 | locus YDL035C, strain GPR1, hits give low values 0.989 | locus YDL040C, strain nat1, hits give low values 0.992 | locus YDL074C, strain BRE1, hits give low values 0.98 | locus YDL101C, strain DUN1, hits give low values 1 | locus YDL185W, strain tfp1, hits give low values 1.01 | locus YDL192W, strain arf1, hits give low values 1.03 | locus YDR001C, strain nth1, hits give low values 0.978 | locus YDR069C, strain doa4, hits give low values 1.02 | locus YDR101C, strain arx1, hits give low values 1.02 | locus YDR137W, strain rgp1, hits give low values 1.01 | locus YDR150W, strain NUM1, hits give low values 1 | locus YDR159W, strain sac3, hits give low values 0.98 | locus YDR162C, strain NBP2, hits give low values 1 | locus YDR195W, strain ref2 0.996 | locus YDR297W, strain sur2, hits give low values 0.988 | locus YDR318W, strain mcm21, hits give low values 1.01 | locus YDR334W, strain swr1, hits give low values 0.97 | locus YDR335W, strain msn5, hits give low values 0.987 | locus YDR388W, hits give low values 1.02 | locus YDR392W, strain spt3, hits give low values 0.939 | locus YDR502C, strain sam2, hits give low values 1.04 | locus YEL003W, strain gim4, hits give low values 0.964 | locus YEL037C, strain rad23, hits give low values 0.962 | locus YEL061C, strain CIN8 (second series), hits give low values 0.975 | locus YEL061C, strain CIN8, hits give low values 1 | locus YER015W, strain faa2, hits give low values 1 | locus YER016W, strain bim1, hits give low values 0.997 | locus YER110C, hits give low values 1.03 | locus YER111C, strain swi4, hits give low values 0.982 | locus YER155C, strain BEM2 (second series), hits give low values 0.979 | locus YER155C, strain BEM2, hits give low values 0.992 | locus YER167W, strain BCK2, hits give low values 1 | locus YFR010W, strain ubp6, hits give low values 0.959 | locus YGL078C, strain dbp3, hits give low values 1.03 | locus YGL086W, strain mad1, hits give low values 0.991 | locus YGL167C, strain pmr1, hits give low values 0.973 | locus YGL173C, strain kem1, hits give low values 0.982 | locus YGL227W, strain vid30, hits give low values 0.996 | locus YGL240W, strain doc1, hits give low values 1.02 | locus YGL248W, strain PDE1, hits give low values 1 | locus YGL253W, strain hxk2, hits give low values 0.999 | locus YGR078C, strain PAC10, hits give low values 0.998 | locus YGR135W, strain pre9, hits give low values 1.01 | locus YGR252W, strain gcn5, hits give low values 0.971 | locus YHR013C, strain ard1, hits give low values 1.01 | locus YHR027C, strain rpn1, hits give low values 0.993 | locus YHR030C, strain SLT2, hits give low values 0.999 and 0.973 | locus YHR079C, strain IRE1 (second series), hits give low values 1.02 | locus YHR079C, strain IRE1, hits give low values 0.973 | locus YHR094C, strain hxt1, hits give low values 1.03 | locus YHR129C, strain ARP1, hits give low values 0.996 | locus YHR142W, strain chs7, hits give low values 0.971 | locus YHR200W, strain rpn10, hits give low values 1.03 | locus YIL066C, strain RNR3, hits give low values 1 | locus YIL073C, strain SPO22, hits give low values 1.03 | locus YIL125W, strain kgd1, hits give low values 1.01 | locus YIR030C, strain dcg1, hits give low values 1.03 | locus YJL092W, strain hpr5, hits give low values 0.987 | locus YJL095W, strain BCK1 (second series), hits give low values 0.991 | locus YJL095W, strain BCK1, hits give low values 1 and 0.969 | locus YJL115W, strain asf1, hits give low values 0.969 | locus YJL129C, strain trk1, hits give low values 0.996 | locus YJL134W, strain LCB3, hits give low values 1 | locus YJL154C, strain vps35, hits give low values 0.985 | locus YJL164C, strain tpk1, hits give low values 0.954 | locus YJL166W, strain qcr8, hits give low values 1.01 | locus YJL168C, strain set2, hits give low values 1.02 | locus YJL187C, strain SWE1 (second series), hits give low values 0.998 | locus YJL187C, strain SWE1, hits give low values 0.994 | locus YJR043C, strain POL32, hits give low values 0.982
